Compound activity: PubChem, Sanford-Burnham Center for Chemical Genomics
Mac1 fbg inh: CD11b/CD18-fibrinogen binding inhibition; K562 CD11b/CD18 adhesion to fibrinogen, ATPlite luminescence; Mn2+ added to activate the integrin; inhibition, % at 10 µM; 93,000 tested, 0.54% active; AID 1497;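 active = primary inhibition of 50% or more at 10 µM, then 40% or more on retest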
Target sequence (P05107 whole entry, looked up, other chains not shown): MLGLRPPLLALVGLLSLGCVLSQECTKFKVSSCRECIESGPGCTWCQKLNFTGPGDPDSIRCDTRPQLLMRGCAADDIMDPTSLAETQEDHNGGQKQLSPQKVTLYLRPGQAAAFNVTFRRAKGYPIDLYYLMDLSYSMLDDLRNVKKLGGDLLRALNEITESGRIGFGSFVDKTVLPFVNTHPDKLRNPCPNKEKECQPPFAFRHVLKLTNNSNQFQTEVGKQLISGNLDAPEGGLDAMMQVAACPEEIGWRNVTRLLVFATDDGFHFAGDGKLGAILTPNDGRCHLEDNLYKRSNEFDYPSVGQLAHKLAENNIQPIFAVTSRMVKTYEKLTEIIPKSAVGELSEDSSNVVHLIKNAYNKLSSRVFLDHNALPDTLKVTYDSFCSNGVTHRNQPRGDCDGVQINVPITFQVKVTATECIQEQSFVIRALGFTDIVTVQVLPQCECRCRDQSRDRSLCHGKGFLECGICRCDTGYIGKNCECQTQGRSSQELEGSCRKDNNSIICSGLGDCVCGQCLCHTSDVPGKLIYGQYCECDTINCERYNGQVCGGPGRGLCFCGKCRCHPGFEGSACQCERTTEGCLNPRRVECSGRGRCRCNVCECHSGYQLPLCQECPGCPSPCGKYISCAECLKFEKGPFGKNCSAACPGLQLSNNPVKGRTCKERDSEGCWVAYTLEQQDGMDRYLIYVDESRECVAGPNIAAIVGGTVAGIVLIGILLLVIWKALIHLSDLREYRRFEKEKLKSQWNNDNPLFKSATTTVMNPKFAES
CYP2C19 activ: increases human CYP2C19 enzyme activity. P33261. recombinant CYP2C19, luciferin-H EGE luminescence; hits give high values; 0 = fully inhibited enzyme, 1 = untreated enzyme. activation factor at 5 µM. 96,000 tested, under 10 active. AID 1025;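 active = activation factor of at least 2 at 5 µM in the primary screen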
CYP2C9 activ: increases human cytochrome P450 2C9 activity | 96,000 tested, 1.4% active | AID 1024 | P11712 | recombinant CYP2C9, luciferin-H conversion, luminescence; hits give high values; factor 1 = untreated enzyme, 0 = blocked | activation factor at 5 µM;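 active = activation factor of 2 or more for CYP2C9 at a 5 µM dose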
Mac1 fbg enh: CD11b/CD18-fibrinogen binding enhancement | P05107+P11215 | K562 CD11b/CD18 adhesion to fibrinogen, ATPlite luminescence | activation, % at 10 µM | 93,000 tested, 0.07% active;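 active = 10 µM primary screen giving 50% or more activity, confirmed by 40% or more on retest at that dose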
CYP2C19 inhib: blocks human cytochrome P450 2C19; CYP2C19 Supersomes, luciferin-H EGE luminescence, 30 min; inhibition, % at 5 µM; P33261; AID 778; 96,000 tested, 21% active;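 active = CYP2C19 inhibition above a set limit at 5 µM in the primary screen, cut at about 50% in these data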
CYP2C9 inhib: inhibitors of human CYP2C9; CYP2C9 Supersomes, luciferin-H conversion, luminescence; inhibition, % at 5 µM; 96,000 tested, 20% active; AID 777;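 active = blocking of liver enzyme CYP2C9 beyond about 50% at 5 µM, limit read from the data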
Each line names hits and unclear results; the compound was inactive in the other large screens. A selection: hits, their analogues and other compounds. The true share with any hit is near 28%.

COc1ccc2c(c1)C(C)CC(C)(C)N2C(=O)CSc1ncn[nH]1 (stereo not drawn)	CYP2C19 inhib 88.2, CYP2C9 inhib 63.9
Cc1ccc(CNC(=O)c2ccc(Br)o2)cc1	none
CC(C)OC(=O)Cn1c(=O)oc2ccccc21	none
CCOC(=O)N1CCC2(CC1)C(C#N)=C(N)OC1=C2C(=O)CC(C)(C)C1	CYP2C9 inhib 54 (no result: Mac1 fbg inh, Mac1 fbg enh)
Cc1ccc(OC(=O)c2oc3ccc(F)cc3c2C)c(C)c1	none
CC(CC(=O)Nc1ccncc1)c1ccccc1 (stereo not drawn)	CYP2C19 inhib 98, CYP2C9 inhib 96
O=C(Nc1ccccc1C(=O)O)c1ccc(NC(=O)c2ccc(Br)o2)cc1	CYP2C9 inhib 78
CCOc1cc(-c2nc3ccccn3c2NCC2CCCO2)ccc1O (stereo not drawn)	CYP2C9 inhib 75.2
CCOC(=O)c1ccc(NC(=O)N2CCc3ccccc32)cc1	none
O=C(OCCCCN1C(=O)c2ccccc2C1=O)c1ccc(Br)o1	CYP2C9 inhib 55.1
Cc1ccc(-n2ncc3c(NCCCN4CCOCC4)ncnc32)c(C)c1	none
Cc1nn(-c2ccccc2)c2c1C1(C(=O)N(C)c3ccccc31)C(C#N)=C(N)O2 (stereo not drawn)	CYP2C9 inhib 55.6
CCCCCCn1c(N2CCC(C)CC2)nc2c1c(=O)[nH]c(=O)n2C	none
CCOc1ncccc1C(=O)OCC(=O)Nc1c(C)cc(C)cc1C	CYP2C19 inhib 60.0
CCOC(=O)C1CCCN(C(=O)c2ccco2)C1 (stereo not drawn)	none
Cc1cc(C)c(C#N)c(SCc2nc3ccccc3[nH]2)n1	CYP2C19 inhib 56, CYP2C9 inhib 58
Cc1ccccc1NC(=O)CCC(=O)OCC(=O)c1ccc(-c2ccccc2)cc1	none
Cc1oc(-c2ccccc2Cl)nc1Cn1cccc1C1=NC(c2ccccc2)CO1 (stereo not drawn)	CYP2C9 inhib 74.7
CS(=O)(=O)N(Cc1ccc(Cl)cc1)c1ccc(C(=O)N2CCN(c3ccccc3)CC2)cc1	CYP2C19 inhib 90.9, CYP2C9 inhib 98.3
CCSc1nc2c(c(=O)[nH]1)C(c1ccccn1)C1=C(CC(C)(C)CC1=O)N2 (stereo not drawn)	none (no result: Mac1 fbg inh, Mac1 fbg enh)
Cc1cc(OC(=O)c2cc(Cl)nc3ccccc23)ccc1Cl	none
CCN1CCN(C(=O)c2ccccc2N(Cc2ccccc2)S(=O)(=O)c2ccc(C)cc2)CC1	CYP2C19 inhib 71.6
Cc1nn(-c2ccc(Cl)c(Cl)c2Cl)c(=O)c2ccccc12	CYP2C19 inhib 71, CYP2C9 inhib 54
Cc1ccccc1NCc1ccccc1O	CYP2C19 inhib 59
Cc1cc(C(F)(F)F)n2nc(-c3cnn(C)c3C(F)(F)F)c(Cl)c2n1	CYP2C19 inhib 51, CYP2C9 inhib 72 (no result: Mac1 fbg inh, Mac1 fbg enh)
Cc1cc(Br)cc2c(C(=O)Nc3c(C)n(C)n(-c4ccccc4)c3=O)cc(-c3cccs3)nc12	CYP2C9 inhib 76.4
CS(=O)(=O)N1CCC(C(=O)N2CCc3ccccc3C2)CC1	CYP2C19 inhib 95
C/C(=N\NC(=O)c1ccccc1O)c1c(O)cc(C)oc1=O	CYP2C9 inhib 61.7 (no result: Mac1 fbg inh, Mac1 fbg enh)
COC(=O)c1nn(-c2ccccc2)c(Sc2ccc(Br)cc2)c1/C=N/O	CYP2C9 inhib 73.4
CCC1CCCCN1C(=O)CSc1nnc(-c2cccs2)o1 (stereo not drawn)	CYP2C19 inhib 98
CCn1nnnc1-c1ccc(OC)c(S(=O)(=O)NCCc2ccccc2)c1	CYP2C19 inhib 89, CYP2C9 inhib 68
CCCCCCCCNc1ncnc2ccccc12	Mac1 fbg inh 101, CYP2C19 inhib 79, CYP2C9 inhib 82
CCN1CCN(C(c2cccs2)C(C)NC(=O)c2c(F)cccc2F)CC1 (stereo not drawn)	none (no result: Mac1 fbg inh, Mac1 fbg enh)
NS(=O)(=O)c1ccc(NC(=O)C2CCCO2)cc1 (stereo not drawn)	none
Cc1c(Cl)c(-c2n[nH]c(=S)n2-c2ccccc2)nn1C	none (no result: CYP2C19 activ, CYP2C9 activ, CYP2C19 inhib, CYP2C9 inhib)
Cc1cccc(C)c1NC(=S)NNc1ncc(C(F)(F)F)cc1Cl	CYP2C19 inhib 75.1
CC(C)COC(=O)N1CC(O)CC1C(=O)O (stereo not drawn)	none
Cc1nc2ccc(NS(=O)(=O)c3ccc(C)c(C)c3)cc2s1	CYP2C9 inhib 77
Cc1noc(C)c1COC(=O)CCN1c2ccccc2Sc2ccccc21	CYP2C19 inhib 88.2, CYP2C9 inhib 97.9
O=C(COc1ccc(S(=O)(=O)N2CCCCC2)cc1)NC1CCCCC1	CYP2C9 inhib 72.1
COc1ccccc1C1CC(c2ccc(Cl)cc2Cl)Nc2nc(N)nn21 (stereo not drawn)	CYP2C19 inhib 83.2
O=c1[nH]c(SCc2nc3ccccc3n2Cc2ccccc2)nc2ccccc12	none
O=C(COC(=O)CCc1nc2ccccc2s1)Nc1cccc(S(=O)(=O)N2CCOCC2)c1	CYP2C9 activ 2.1
COc1ccc(/C=c2/sc3n(c2=O)NC2(c4ccccc4)N(C)C(=O)N(C)C2(c2ccccc2)N=3)cc1 (stereo not drawn)	CYP2C9 inhib 59.8
O=C(O)c1cccc(COc2ccccc2Cl)c1	CYP2C19 inhib 96.6, CYP2C9 inhib 95.4
Cc1ccc(OCCN2CCN(c3ncnc4sc(C)c(C)c34)CC2)cc1	Mac1 fbg inh 97, CYP2C19 inhib 86, CYP2C9 inhib 89
C(=C1/CCCC2=C1Nc1ncnn1C2c1ccccc1)/c1ccccc1 (stereo not drawn)	none
CCOC(=O)N1CCC(N2CCN(S(=O)(=O)c3ccc(C)cc3)CC2)CC1	none
COc1ccccc1CNC(=O)C1CC(=O)N(C2CCCC2)C1 (stereo not drawn)	none (no result: Mac1 fbg inh, Mac1 fbg enh)
CCOC(=O)c1c(C)n(OC)c2ccc3c(no[n+]3[O-])c12	none
CC(=O)/C(C(=N)N1CCN(c2cccc(Cl)c2)CC1)=C(\C)O	none
COC(=O)c1cc2c(-c3ccccc3)c(C)c3ccccn3c-2c1C(=O)OC	CYP2C19 inhib 67, CYP2C9 inhib 88
O=C(/C=C/c1ccc(Br)cc1)N1CCN(c2cccc(C(F)(F)F)c2)CC1	none (no result: CYP2C19 activ, CYP2C9 activ, CYP2C19 inhib, CYP2C9 inhib)
Cc1ccc(-c2cc(-c3ccccc3)c3c(N)c(S(C)(=O)=O)sc3n2)cc1	CYP2C9 inhib 57.7
CCS(=O)(=O)N1CCCC(C(=O)NCc2ccc3c(c2)OCO3)C1 (stereo not drawn)	none (no result: Mac1 fbg inh, Mac1 fbg enh)
Cc1nc2ccc(S(=O)(=O)Nc3ccccc3C)cc2s1	CYP2C19 inhib 97, CYP2C9 inhib 70
CCOC(=O)N1CCC(NC(=O)c2cc(C(=O)Nc3ccc(OC)c(OC)c3)ccc2CO)CC1	CYP2C9 inhib 63.5
CC(=O)Nc1ccc(S(=O)(=O)NNC(=O)c2sc(=S)n(C)c2C)cc1	none (no result: CYP2C19 activ, CYP2C9 activ, CYP2C19 inhib, CYP2C9 inhib)
COCCN1Cc2cccc(C(=O)Nc3cccnc3)c2C1=O	none
COc1cc(/C(C)=N/NC(=O)Cc2c(C)[nH][nH]c2=O)ccc1O	none (no result: CYP2C19 activ, CYP2C9 activ, CYP2C19 inhib, CYP2C9 inhib)
O=C(COC(=O)C1CC1)Nc1ccc(Oc2ccccc2)cc1	none
Cc1nc(NC(=O)COc2ccccc2)sc1C(=O)Nc1ccccc1	none
